# TGFb inhibitor: inhibitors of TGF-b signaling; HepG2 CAGA-GFP TGF-b/SMAD3 reporter, GFP fluorescence, 18 h; TGF-beta stimulated, 500 pg/mL final; Potency, µM (top dose mostly 46.1 µM), inactives show at the highest dose activity, negative = inhibition, usual class: inhibitors; 410,000 tested, 1.2% active; AID 588855; further: on the % scale 0 is the no-effect control and ±100 the full control effect; nearly all actives have a fitted effect of over 65% in size
#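 Inhibition was scored as loss of TGF-beta-induced (500 pg/mL final, 18 hours, 37 degrees C) GFP in HEPG2 cells carrying a CAGA-GFP reporter, in DMEM with 1% FBS. Well GFP was summed per cell; Activity was normalised to unstimulated and stimulated DMSO wells, then concentration-response fitting.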
# KB-V1 MDR tox: kills drug-selected multidrug resistant KB-V1 cells; KB-V1 MDR cells viability, CellTiter-Glo, 72 h; Potency, µM (doses to about 46.1 µM), actives largely listed as cytotoxic; 400,000 tested, 3.4% active; AID 1347076; further: on the % scale 0 is the no-effect control and ±100 the full control effect; nearly all actives have a fitted effect of over 60% in size
#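 Readout: CellTiter-Glo luminescence, 10 min after addition. Cells: KB-V1 MDR subline, 72 h at 37 degrees C with compound. Analysis: corrected, normalized data fitted to concentration-effect curves.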
# KB-3-1 tox: KB-3-1 parental cell cytotoxicity; KB-3-1 viability, CellTiter-Glo ATP luminescence, 72 h; Potency, µM (doses to about 46.1 µM), hits mostly cytotoxic; 400,000 tested, 1.4% active; AID 1347075; further: on the % scale 0 is the no-effect control and ±100 the full control effect; nearly all actives have a fitted effect of over 60% in size
#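 KB-3-1 parental drug-naive adenocarcinoma cells in DMEM/10% FBS, incubated 72 h at 37 C with pin-transferred compounds across a concentration series. Viability by CellTiter-Glo luminescence; concentration-response curves fitted after normalization.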
# HT1080-NT tox: kills 2HG-producing HT-1080-NT fibrosarcoma cells; HT-1080-NT fibrosarcoma viability, CellTiter-Glo ATP luminescence, 48 h; Potency, µM (top dose mostly 46.1 µM), inactives show top-dose activity, negative = less viability, actives largely listed as cytotoxic; 360,000 tested, 1.6% active; AID 686970;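 further: NT is the 2HG producing partner of a matched IDH1 knockdown line; 0% = DMSO-treated cells and -100% = media-only wells without cells; nearly all actives have a fitted effect of over 55% in size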
#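 Fibrosarcoma NT cells, 750 per well in 5% FBS RPMI, were exposed to compound for 48 hours. Viability: CellTiter-Glo luminescence.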
# HT1080 IDH1KD tx: toxicity to HT-1080 IDH1 knockdown cells (counter line); HT-1080 IDH1 knockdown viability, ATP luminescence, 48 h; AID 686971; Potency, µM (top dose mostly 46.1 µM), for inactives: at the top dose activity, negative = toxicity, most hits filed as cytotoxic; 360,000 tested, 2% active;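 further: 0% = DMSO wells and -100% = cell-free medium wells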
#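 Assay cells: HT-1080 with IDH1 knockdown, 750 per well, RPMI/5% FBS. Exposure: 48 h at 37 °C following 2 h pre-incubation. Read: CellTiter-Glo luminescence; fitted concentration-response, curve class assigned.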
# HepG2 tox: counter-screen for TGF-b inhibitors: cytotoxicity in HepG2 cells. HepG2 CAGA-GFP viability, ATP luminescence, 18 h. Potency, µM (top dose mostly 46.1 µM), without a hit: at the highest dose activity change, negative = cytotoxicity, most hits filed as cytotoxic. 410,000 tested, 0.76% active. AID 588856
#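 HepG2 CAGA-GFP cells (1000/well, DMEM with 1% FBS) received compound, then TGF-beta at 500 pg/mL final, and were incubated 18 hours at 37 degrees C. Viability was read by CellTiter-Glo luminescence. Media-only wells were set as complete cell-killing and DMSO as no toxicity.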
# Starred values were filed as active, the others as inactive; i = inactive; u = inconclusive; x = not tested or not shown; ! = not active in a repeat. Rows were chosen to be rich in hits. Some 6.6% of all compounds tested hit in one or more screens of this group. The call rests on the fitted dose curve; in most records, active means well fitted curve in the direction sought with a large enough effect; inconclusive means small, poorly fitted or top-dose-only effect, or another doubt; inactive means no such curve, though single readings can be large; an effect the other way counts as inactive or inconclusive. Potency means the concentration at half of the fitted maximal effect.
SMILES,TGFb inhibitor,KB-V1 MDR tox,KB-3-1 tox,HT1080-NT tox,HT1080 IDH1KD tx,HepG2 tox
CCOc1ccc(C(=O)Nc2cc(-c3ccccc3)no2)cc1,-7%,i,i,x,x,-4%
COc1ccc(C2CC(O)(c3ccccc3)Oc3cc(OC)ccc32)cc1 (centres undefined),18µM*,u,u,u,u,13µM*!
NC(=S)N/N=C1/CCSc2ccc3ccccc3c21,u,u,i,26µM*,u,-20%
COc1ccc(N=C2SCC(=O)N2CCc2ccc(OC)c(OC)c2)cc1,-27%,i,u,-1%,2%,-41%
COC(=O)C1CC(C(=O)OC)C2C(C(=O)OC)CC(C(=O)OC)C12 (centres undefined),-6%,i,i,0%,19%,-4%
Cc1ccc(NS(=O)(=O)c2cc3c(cc2Cl)CCC(=O)N3)cc1Cl,x,i,i,x,x,x
Cc1cc[n+](CCC2CCCCC2)cc1,u,i,21µM*,x,x,-9%
O=C(Nc1ccccc1-c1ccccc1)C1CCCN(c2ncccn2)C1 (centres undefined),-20%,21µM*,i,4%,5%,0%
CC(NC(=S)NC1CCCCC1)c1ccc(C(C)(C)C)cc1 (centres undefined),u,12µM*,u,-27%,23µM*,-15%
Cc1cc(NC(=O)CCc2nc3cccnc3n2Cc2cccs2)ccc1Br,u,i,i,x,x,-28%
COc1cc(CNC(=O)c2ccc3c(c2)c(C)c(C)n3Cc2cccc(C)c2)cc(OC)c1OC,12%,i,i,x,x,-14%
COc1ccc(C2(C)NC(=O)N(CC(=O)NCCC3=CCCCC3)C2=O)cc1OC (centres undefined),-13%,i,i,-8%,-1%,1%
O=C(Cc1ccc([N+](=O)[O-])cc1)N1CCCCCC1,-7%,i,i,14%,-3%,-22%
COC(=O)c1cn(CC(=O)N2CCCCCC2)c2ccccc12,2%,i,i,4%,1%,-1%
COc1ccc(OC)c(CNS(=O)(=O)c2ccc3c(c2)oc(=O)n3C)c1,18%,i,i,x,x,-1%
CCn1c(-c2ccccc2)c(C(=O)CCl)c2ccccc21,3%,u,i,u,21µM*,9%
COc1ccc(Cl)cc1NC(=O)CN(C)C(=O)c1ccc(N2CCCCC2)c([N+](=O)[O-])c1,-61%,u,15µM*,-13%,-17%,-23%
COC(=O)Cc1c[nH]c2cccc(OCC(O)CN(Cc3ccccc3)C(C)C)c12 (centres undefined),-22%,u,i,-9%,-21%,-27%
CCN1CCN(c2nc(-c3ccccn3)nc3ccccc23)CC1,-16%,5.2µM*,i,8.9µM*,10µM*,3%
COc1cc(NC(=O)CNS(=O)(=O)c2cccs2)cc(OC)c1OC,2%,u,i,x,x,-17%
CSc1ccc2c(c1)N(CCC1CCCCN1C)c1ccccc1S2 (centres undefined),u,u,i,18µM*,u,-91%
CCc1ccc(C2=CC(c3cc(Br)ccc3F)n3ncnc3N2)cc1 (centres undefined),-2%,9.2µM*,8.2µM*,-8%,-7%,-27%
Cc1ccc(NC(=O)[C@@H](c2ccccc2)N2Cc3ccccc3C2=O)cc1F,u,i,i,x,x,-22%
CCC(=O)N(c1nnc(SCC(=O)c2ccc[nH]2)s1)C1CC1,-13%,12µM*,i,7%,6%,-1%
C[n+]1cccc(O)c1SCc1ccccc1,u,u,i,-25%,23µM*,-64%

# Screens (PubChem BioAssay)
